Records with an inconclusive call do not appear. Calls of active or inactive are those of the source. Unless noted, the call rests on the fitted dose curve; in most records, active means well fitted curve in the direction sought with a large enough effect; inconclusive means small, poorly fitted or top-dose-only effect, or another doubt; inactive means no such curve, though single readings can be large; an effect the other way counts as inactive or inconclusive.
Tests used:
[1] = molecular target: Cytochrome P450 1A2 (Homo sapiens) (UniProt P05177); assay: p450-cyp1a2 (AID 410; calls by dose curve; further: potency means the concentration at half of the fitted maximal effect)
Outline: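 O-Demethylation of luciferin 6' methyl ether by human CYP1A2 is monitored as luciferase luminescence. Substrate sits at Km (100uM); enzyme is 20nM. Values are scaled to 57 uM furafylline as maximal inhibition.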

[2] = Stat Signaling Pathway (AID 446; active means well fitted curve in either direction with a large enough effect, not every such curve was filed as active;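 further: ME-180 cervical cancer cells given 40 pM IL-6 alongside compound; SIE-controlled beta-lactamase reporter measured as 460/530 nm FRET emission ratio; on the % scale 0 is the no-effect control and ±100 the full control effect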)
Outline: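 FRET read-out (405 nm excitation, 460/530 nm emission) of a beta-lactamase reporter under a STAT-inducible element in ME-180 cervical carcinoma cells. Cells with compound receive 40 pM IL-6 for 5 h. Values are normalised to AC90 stimulation and AC90 JAK-inhibitor controls.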

[3] = molecular target: Glucocorticoid receptor (Homo sapiens) (UniProt P04150); assay: GR-GFP Redistribution (AID 450;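 active means compounds whose dose series gives a full or clear partial fitted curve of increased nuclear translocation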; further: potency means the concentration at half of the fitted maximal effect); conditions: U2OS GR-GFP nuclear translocation, laser cytometry, 2 h
[4] = molecular target: Glucocorticoid receptor (Homo sapiens) (UniProt P04150); assay: GR-EFC Redistribution (AID 451; calls by dose curve; further: potency means the concentration at half of the fitted maximal effect); conditions: CHO-K1 GR-EFC translocation, beta-gal luminescence, 2 h
Outline: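 Translocation of GR-ED fusion to nuclear EA restores b-gal, read by luminescence after 1 h room-temperature detection. Engineered CHO-K1 biosensor cells, 1,000/well, exposed 2 h at 37 C to titrations up to 46 uM final.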

[5] = molecular target: 3',5'-cyclic-AMP phosphodiesterase 4B (Homo sapiens) (UniProt Q07343); assay: qHTS Assay for Inhibitors of PDE-IV (AID 607; active means well fitted activation curve with a large enough effect in the main read-out, with a control signal flat, not every such curve was filed as active; further: % of control where 0% means no effect)
Outline: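 Cell-based read-out of cAMP via a modified cyclic nucleotide-gated channel and membrane potential dye (535/590 nm) in HEK293 cells expressing PDE4 endogenously. Compounds tested up to 22.9 uM final; 100 uM RO 20-1724 reference.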

[6] = molecular target: Guanine nucleotide-binding protein G(i) subunit alpha-1 (Homo sapiens) (UniProt P63096); assay: qHTS Assay for Inhibitors of RGS12 GoLoco Motif Activity (Green Fluorophore) (AID 879);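 further: 0% = labeled peptide with Gαi1 and full inhibition = labeled peptide alone without protein; negative values mean loss of peptide binding seen as reduced polarization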
Outline: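 A drop in FITC polarization marked displacement of the FITC-tagged RGS12 GoLoco peptide (10 nM) from Gαi1 (50 nM). Compounds were incubated 10 min at room temperature in Tris pH 7.5 buffer containing 150 mM NaCl, 0.1 mM GDP and 0.05% NP40; unlabeled peptide titration served as control.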

[7] = molecular target: Cytochrome P450 3A4 (Homo sapiens) (UniProt P08684); assay: qHTS Assay for Activators of Cytochrome P450 3A4 (AID 885); further: nearly all actives have a fitted effect of over 65% in size
Outline: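 Luminescent readout of luciferin formed from 25 uM Luciferin-PPXE (KM level) by 20 nM CYP3A4 in 200 mM KPO4, with 60 min NADPH-driven reaction at room temperature after 10 min compound exposure. Ketoconazole (57 uM) defined 100% inhibition.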

[8] = qHTS Assay for Identification of Small Molecule Antagonists for Thrombopoietin (TPO) Signaling Pathway (AID 918); conditions: TPO-dependent cell signaling reporter, antagonist mode; further: potency means the concentration at half of the fitted maximal effect; nearly all actives have a fitted effect of over 60% in size
Outline: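 Inhibitors of TPO signaling are sought by stimulating IL-3-starved murine Ba/F3 cells (human TPO receptor, Glycoprotein IIb-driven luciferase) with TPO at its EC50 of 26 pM alongside compound. After 24 hrs at 37 C, reporter luminescence is measured.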

[9] = molecular target: Pyruvate kinase (Leishmania mexicana) (UniProt Q27686); assay: qHTS Validation Assay for Inhibitors of Leishmania Mexicana Pyruvate Kinase (AID 945);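 further: 0% = DMSO only neutral control wells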
Outline: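 Substrate mix (0.5 mM PEP, 0.1 mM ADP, 7 mM MgCl2, 50 mM KCl, pH 7.2 imidazole) received compound by pin tool, then 0.2 nM LmPYK E451W. After 1 h at room temperature, PKLight was added and luminescence measured.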

[10] = molecular target: Pyruvate kinase PKM (Homo sapiens) (UniProt P14618); assay: qHTS Assay for Activators of Human Muscle Pyruvate Kinase (AID 954; active means well fitted curve in the direction sought with a large enough effect, not every such curve was filed as active;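 further: 0% = uninhibited enzyme and -100% = no enzyme or full thiadiazolimine inhibition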)
Outline: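 ATP production by PKM2 detected via luciferase luminescence after 1 h room-temperature reaction (0.1 nM enzyme, PEP at Km 0.5 mM, ADP 0.1 mM, pH 7.2 imidazole buffer). Inhibition scaled to no-enzyme control; activation referenced to 0.3 nM enzyme wells.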

[11] = molecular target: Alpha-galactosidase A (Homo sapiens) (UniProt P06280); assay: Counterscreen for Glucocerebrosidase Inhibitors: qHTS Assay for Human alpha-Galactosidase at pH 4.5 (AID 992); further: 0% is about no effect
Outline: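 Fluorogenic 1536-well qHTS at pH 4.5 (citrate, Tween-20): 2 nM enzyme, 80 uM 4-MU-alpha-galactoside, 20 min room temperature, NaOH/glycine stop. Titration 0.7 nM to 77 uM, data normalized to no-enzyme and full-activity controls, Hill-fitted AC50.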

[12] = molecular target: alpha-glucosidase (Oryza sativa, rice) (UniProt Q653V4); assay: Counterscreen for Glucocerebrosidase Inhibitors: qHTS Assay for Rice alpha-Glucosidase at pH 5.0 (AID 997);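 further: 0% = full activity with enzyme and -100% = basal without enzyme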
Outline: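 Endpoint fluorogenic assay at pH 5.0: compounds (0.7 nM to 77 uM) titrated against 4 nM rice enzyme and 400 uM 4-MU-alpha-glucoside for 20 min at room temperature; NaOH/glycine stop, read ex 365/em 440 nm, Hill-fitted AC50.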

[13] = molecular target: DNA repair nuclease/redox regulator APEX1 (Homo sapiens) (UniProt P27695); assay: qHTS Validation Assay for Inhibitors of the Human Apurinic/apyrimidinic Endonuclease 1 (APE1) (AID 1705;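 further: TAMRA fluorescence gain over two minutes as APE1 cuts a quenched THF abasic duplex; series mostly up to about 57 µM; on the % scale 0 is the no-effect control and ±100 the full control effect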)
Outline: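 qHTS, 1536-well. APE1 + cpd 15 min RT → 50 nM TAMRA/BHQ-2 THF-abasic dsDNA substrate → kinetic fluorescence, 3 reads/60 s; delta(read3−read1) = reaction progress. No-enzyme buffer = negative control.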

[14] = Counterscreen for APE1 Inhibitors: Fluorescent Dye Displacement Validation Assay (AID 1707);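 further: plate controls were ThO with dsDNA and no compound for no effect and ThO without dsDNA for full effect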
Outline: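 Counterscreen flags promiscuous DNA binders: compounds displacing ThO from duplex DNA (abasic THF site, 50 nM) reduce 540 nm emission (480 nm excitation). ThO 250 nM final; Tris-HCl pH 7.5 with NaCl, MgCl2 and Tween-20.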

[15] = qHTS for differential inhibitors of proliferation of Plasmodium falciparum line 7G8 (AID 1815);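 further: potency means the concentration at half of the fitted maximal effect; parasite growth measured after three days of incubation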
[16] = qHTS for differential inhibitors of proliferation of Plasmodium falciparum line GB4 (AID 1816); conditions: Potency: Plasmodium falciparum GB4 proliferation inhibition;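 further: potency means the concentration at half of the fitted maximal effect; parasite growth measured after 72 h incubation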
[17] = qHTS for differential inhibitors of proliferation of Plasmodium falciparum line D10 (AID 1877);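 further: potency means the concentration at half of the fitted maximal effect; parasites grown with compound for 72 h before DNA staining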
[18] = qHTS for differential inhibitors of proliferation of Plasmodium falciparum line W2 (AID 1883); conditions: Potency: Plasmodium falciparum W2 proliferation inhibition;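 further: potency means the concentration at half of the fitted maximal effect; parasites grown with compound for 72 h before lysis and staining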
[19] = qHTS for differential inhibitors of proliferation of Plasmodium falciparum line HB3 (AID 1886); conditions: Potency: Plasmodium falciparum HB3 proliferation inhibition;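 further: potency means the concentration at half of the fitted maximal effect; parasites grown with compound for 72 h before SYBR Green readout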
[20] = molecular target: ATP-dependent DNA helicase Q1 (Homo sapiens) (UniProt P46063); assay: qHTS Validation Assay for Inhibitors of RecQ-Like Dna Helicase 1 (RECQ1) (AID 2353);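 further: plate controls were DMSO vehicle for no effect and enzyme-free control for full effect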
Outline: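 RECQ1T1 50 nM; forked duplex (20 bp + 30-nt ss tails) 200 nM, ATP 2 mM final; pH 8.0, 2 mM MgCl2, 2.5 ug/ml poly(dI-dC); 15 min compound preincubation; discontinuous kinetic read over 2 h at RT.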

[21] = molecular target: M-phase phosphoprotein 8 (Homo sapiens) (UniProt Q99549); assay: qHTS Validation Assay for Inhibitors for MPP8 Chromodomain Interactions with Methylated Histone Tails (AID 488949);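 further: 50 nM MPP8 with 50 nM peptide preformed then compounds added for 30 min; AlphaScreen signal from MPP8 chromodomain bound to biotinylated H3K9me3 peptide; top concentration of the series differs between compounds; on the % scale 0 is the no-effect control and ±100 the full control effect; nearly all actives have a fitted effect of over 55% in size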
Outline: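 50 nM MPP8 + 50 nM b-H3K9me3 peptide, PBS pH 7.4/0.01% Tween-20, 30 min RT; + cpd 30 min RT; + AlphaScreen donor/Ni-chelate acceptor beads 10 ug/mL final, 30 min dark; luminescence read.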

[22] = molecular target: Transient receptor potential cation channel subfamily V member 1 (Homo sapiens) (UniProt Q8NER1); assay: HTS Assay for Compounds that Act as Enhancers of the Vanilloid Receptor 1 (AID 488979); further: 0% is about no effect
Outline: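 Calcium influx kinetics via Fluo-8 (480/520 nm) in TRPV1-expressing cells, 2000/well cultured overnight at 35.5C. Compound-alone read 3 min (agonist phase), followed by EC20 capsaicin challenge for 2 min (enhancer phase).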

[23] = molecular target: Thyrotropin receptor (Homo sapiens) (UniProt P16473); assay: qHTS Assay for Antagonists of the Thyroid Stimulating Hormone Receptor (AID 488980); further: series mostly up to about 58 µM; 0% is about no effect
Outline: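 Readout is cAMP by HTRF competition between cellular cAMP and cAMP-d2 for a cryptate-labelled antibody. Antagonism was assessed in TSHR-transfected HEK293 cells stimulated with 4 nM TSH (EC80, final) in the presence of RO 20-1724.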

[24] = molecular target: Thyrotropin-releasing hormone receptor (Homo sapiens) (UniProt P34981); assay: qHTS for Small Molecule Agonists and Allosteric Enhancers of Human TRH Receptor: Validation Screen for Agonists (AID 493127;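 active means calcium activation more than 3 SD above the typical response in the agonist read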;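 further: intracellular calcium rise by fluo-8 fluorescence before TRH EC20 addition; 0% is about no effect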); conditions: TRH receptor agonist cell assay; at 2 µM; active compounds read high
Outline: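 Compounds are added by online pintool to dye-loaded TRHR cells while fluorescence is recorded every second. A rise in calcium signal during the agonist read marks activation; a later 10 nM TRH addition (EC20) serves the separate enhancer mode.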

[25] = molecular target: Galactokinase (Homo sapiens) (UniProt P51570); assay: qHTS Validation Assay for Inhibitors of Human Galactokinase (GALK) (AID 493189); further: 0% is about no effect
Outline: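 5 nM GALK / 100 uM galactose / 35 uM ATP, 20 mM HEPES pH8.0, 5 mM MgCl2, 60 mM NaCl, 1 mM DTT, 0.01% BSA (final). RT 1 h; Kinase-Glo Plus luminescence.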

[26] = molecular target: Voltage-gated inwardly rectifying potassium channel KCNH2 (Homo sapiens) (UniProt Q12809); assay: qHTS Assay for Small Molecule Inhibitors of the Human hERG Channel Activity (AID 588834);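 further: potency means the concentration at half of the fitted maximal effect; lower thallium flux fluorescence means stronger hERG block; nearly all actives have a fitted effect of over 50% in size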
Outline: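 Step 1: BacMam hERG transduction of U2OS, 4 hrs RT. Step 2: overnight 37 °C, plate 2000 cells/well, 4 hr. Step 3: FluxOR load, compound 10 min, stimulate, read fluorescence.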

Chain of Glucocorticoid receptor (Homo sapiens) (P04150 whole entry, looked up, the tested form may be a part): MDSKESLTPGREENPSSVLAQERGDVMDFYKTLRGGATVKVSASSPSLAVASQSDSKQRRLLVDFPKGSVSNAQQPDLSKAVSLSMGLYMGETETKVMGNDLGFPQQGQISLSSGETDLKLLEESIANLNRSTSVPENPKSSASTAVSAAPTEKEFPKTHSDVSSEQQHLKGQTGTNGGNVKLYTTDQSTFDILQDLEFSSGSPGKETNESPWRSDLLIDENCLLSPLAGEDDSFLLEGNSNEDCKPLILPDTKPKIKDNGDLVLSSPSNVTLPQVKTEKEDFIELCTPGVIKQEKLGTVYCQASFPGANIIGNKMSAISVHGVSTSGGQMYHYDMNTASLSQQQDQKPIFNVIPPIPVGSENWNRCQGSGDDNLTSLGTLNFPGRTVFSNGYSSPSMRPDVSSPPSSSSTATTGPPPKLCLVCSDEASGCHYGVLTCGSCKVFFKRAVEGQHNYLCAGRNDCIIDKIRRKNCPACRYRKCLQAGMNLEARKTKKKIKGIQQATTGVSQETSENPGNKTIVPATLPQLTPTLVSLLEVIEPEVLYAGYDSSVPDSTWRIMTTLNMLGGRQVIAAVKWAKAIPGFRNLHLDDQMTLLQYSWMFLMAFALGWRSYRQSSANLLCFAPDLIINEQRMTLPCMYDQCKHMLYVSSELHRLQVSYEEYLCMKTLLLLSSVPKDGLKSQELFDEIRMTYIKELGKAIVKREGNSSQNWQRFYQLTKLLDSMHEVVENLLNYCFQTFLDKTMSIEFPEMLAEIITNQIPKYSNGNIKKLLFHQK
Chain of Guanine nucleotide-binding protein G(i) subunit alpha-1 (Homo sapiens) (P63096 whole entry, looked up): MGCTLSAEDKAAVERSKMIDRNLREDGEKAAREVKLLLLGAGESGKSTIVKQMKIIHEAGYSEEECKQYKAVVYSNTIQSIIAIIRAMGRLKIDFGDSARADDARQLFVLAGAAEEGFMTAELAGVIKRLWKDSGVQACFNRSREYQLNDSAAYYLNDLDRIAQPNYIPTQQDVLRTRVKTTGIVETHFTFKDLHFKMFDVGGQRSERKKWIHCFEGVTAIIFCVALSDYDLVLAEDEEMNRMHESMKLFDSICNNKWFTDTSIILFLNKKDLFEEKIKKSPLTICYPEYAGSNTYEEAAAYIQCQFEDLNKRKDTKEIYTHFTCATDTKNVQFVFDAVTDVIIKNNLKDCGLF
Chain of Galactokinase (Homo sapiens) (P51570 whole entry, looked up): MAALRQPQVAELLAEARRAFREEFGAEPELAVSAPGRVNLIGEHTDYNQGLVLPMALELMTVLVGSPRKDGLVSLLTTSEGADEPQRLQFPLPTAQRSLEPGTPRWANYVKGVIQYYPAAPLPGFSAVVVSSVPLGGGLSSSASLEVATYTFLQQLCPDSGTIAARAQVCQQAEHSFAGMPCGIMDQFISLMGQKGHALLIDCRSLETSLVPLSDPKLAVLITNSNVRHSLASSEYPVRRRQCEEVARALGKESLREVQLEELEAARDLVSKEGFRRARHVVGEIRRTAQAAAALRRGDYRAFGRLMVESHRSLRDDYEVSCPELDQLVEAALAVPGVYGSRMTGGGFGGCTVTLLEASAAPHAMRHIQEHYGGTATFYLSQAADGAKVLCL
Chain of Pyruvate kinase PKM (Homo sapiens) (P14618 whole entry, looked up): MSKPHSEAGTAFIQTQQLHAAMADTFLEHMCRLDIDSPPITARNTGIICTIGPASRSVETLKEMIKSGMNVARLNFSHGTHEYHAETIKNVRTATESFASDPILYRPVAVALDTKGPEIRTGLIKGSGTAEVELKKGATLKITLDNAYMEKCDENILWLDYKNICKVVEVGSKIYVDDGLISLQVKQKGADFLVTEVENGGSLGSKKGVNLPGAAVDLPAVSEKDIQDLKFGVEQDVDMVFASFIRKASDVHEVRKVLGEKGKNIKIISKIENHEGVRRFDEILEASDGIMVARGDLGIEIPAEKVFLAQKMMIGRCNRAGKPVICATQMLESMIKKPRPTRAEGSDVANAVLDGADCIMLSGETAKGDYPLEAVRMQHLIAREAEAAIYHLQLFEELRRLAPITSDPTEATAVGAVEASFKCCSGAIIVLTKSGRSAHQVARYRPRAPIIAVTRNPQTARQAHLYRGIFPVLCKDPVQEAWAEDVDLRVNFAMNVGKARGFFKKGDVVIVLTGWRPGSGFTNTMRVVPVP
Chain of ATP-dependent DNA helicase Q1 (Homo sapiens) (P46063 whole entry, looked up): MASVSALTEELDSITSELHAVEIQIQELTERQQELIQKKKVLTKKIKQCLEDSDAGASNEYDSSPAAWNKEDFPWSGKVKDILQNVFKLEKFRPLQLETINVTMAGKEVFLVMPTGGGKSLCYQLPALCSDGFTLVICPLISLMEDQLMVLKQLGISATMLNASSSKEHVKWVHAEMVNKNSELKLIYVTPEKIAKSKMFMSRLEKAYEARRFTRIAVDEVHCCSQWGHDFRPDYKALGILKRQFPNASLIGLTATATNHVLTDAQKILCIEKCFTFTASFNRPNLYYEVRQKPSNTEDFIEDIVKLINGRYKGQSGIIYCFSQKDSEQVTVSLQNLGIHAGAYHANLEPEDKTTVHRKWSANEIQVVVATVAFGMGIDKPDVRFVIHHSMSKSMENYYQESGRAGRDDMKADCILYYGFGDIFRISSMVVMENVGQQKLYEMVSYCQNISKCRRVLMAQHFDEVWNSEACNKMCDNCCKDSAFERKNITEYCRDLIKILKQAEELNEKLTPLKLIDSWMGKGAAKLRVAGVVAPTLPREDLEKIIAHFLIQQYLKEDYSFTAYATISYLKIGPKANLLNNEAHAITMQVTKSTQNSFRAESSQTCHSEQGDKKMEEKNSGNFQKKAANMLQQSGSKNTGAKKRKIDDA
Chain of 3',5'-cyclic-AMP phosphodiesterase 4B (Homo sapiens) (Q07343 whole entry, looked up): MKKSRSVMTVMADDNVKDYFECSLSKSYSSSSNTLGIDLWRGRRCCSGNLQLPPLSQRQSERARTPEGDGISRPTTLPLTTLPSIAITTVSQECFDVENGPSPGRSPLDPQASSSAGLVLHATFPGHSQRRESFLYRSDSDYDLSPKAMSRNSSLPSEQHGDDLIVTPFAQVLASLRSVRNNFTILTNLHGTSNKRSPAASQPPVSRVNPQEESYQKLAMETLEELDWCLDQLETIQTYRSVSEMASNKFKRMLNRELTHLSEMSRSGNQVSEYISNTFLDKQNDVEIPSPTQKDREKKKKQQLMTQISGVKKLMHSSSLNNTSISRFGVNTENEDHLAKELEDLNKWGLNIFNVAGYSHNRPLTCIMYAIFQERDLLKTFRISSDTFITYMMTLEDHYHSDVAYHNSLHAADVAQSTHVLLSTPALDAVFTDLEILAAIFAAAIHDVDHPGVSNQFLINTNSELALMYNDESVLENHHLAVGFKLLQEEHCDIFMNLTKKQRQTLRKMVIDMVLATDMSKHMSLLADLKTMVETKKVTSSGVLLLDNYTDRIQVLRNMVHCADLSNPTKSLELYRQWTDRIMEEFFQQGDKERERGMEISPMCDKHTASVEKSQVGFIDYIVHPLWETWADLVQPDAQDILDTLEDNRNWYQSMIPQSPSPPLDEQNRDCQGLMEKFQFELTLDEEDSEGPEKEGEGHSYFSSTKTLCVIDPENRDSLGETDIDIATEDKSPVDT
Chain of Thyrotropin receptor (Homo sapiens) (P16473 whole entry, looked up): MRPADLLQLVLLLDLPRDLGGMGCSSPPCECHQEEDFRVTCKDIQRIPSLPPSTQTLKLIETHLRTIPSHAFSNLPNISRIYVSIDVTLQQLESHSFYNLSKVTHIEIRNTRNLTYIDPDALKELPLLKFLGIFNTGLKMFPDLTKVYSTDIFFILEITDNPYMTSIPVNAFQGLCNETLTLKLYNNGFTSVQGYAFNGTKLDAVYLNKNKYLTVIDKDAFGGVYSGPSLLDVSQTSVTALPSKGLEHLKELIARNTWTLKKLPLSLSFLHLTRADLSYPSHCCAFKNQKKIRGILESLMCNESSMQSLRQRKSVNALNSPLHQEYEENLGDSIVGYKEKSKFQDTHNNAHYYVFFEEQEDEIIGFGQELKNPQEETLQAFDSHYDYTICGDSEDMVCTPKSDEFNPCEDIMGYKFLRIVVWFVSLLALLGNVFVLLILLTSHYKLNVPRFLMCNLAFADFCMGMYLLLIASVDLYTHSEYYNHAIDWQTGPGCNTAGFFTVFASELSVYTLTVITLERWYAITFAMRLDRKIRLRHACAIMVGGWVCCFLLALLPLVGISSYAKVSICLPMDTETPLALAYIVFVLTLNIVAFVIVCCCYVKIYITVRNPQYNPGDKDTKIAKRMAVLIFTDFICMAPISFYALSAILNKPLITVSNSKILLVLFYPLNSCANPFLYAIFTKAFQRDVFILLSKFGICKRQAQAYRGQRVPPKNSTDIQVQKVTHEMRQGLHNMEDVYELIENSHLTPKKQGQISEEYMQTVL
Chain of Cytochrome P450 1A2 (Homo sapiens) (P05177 whole entry, looked up): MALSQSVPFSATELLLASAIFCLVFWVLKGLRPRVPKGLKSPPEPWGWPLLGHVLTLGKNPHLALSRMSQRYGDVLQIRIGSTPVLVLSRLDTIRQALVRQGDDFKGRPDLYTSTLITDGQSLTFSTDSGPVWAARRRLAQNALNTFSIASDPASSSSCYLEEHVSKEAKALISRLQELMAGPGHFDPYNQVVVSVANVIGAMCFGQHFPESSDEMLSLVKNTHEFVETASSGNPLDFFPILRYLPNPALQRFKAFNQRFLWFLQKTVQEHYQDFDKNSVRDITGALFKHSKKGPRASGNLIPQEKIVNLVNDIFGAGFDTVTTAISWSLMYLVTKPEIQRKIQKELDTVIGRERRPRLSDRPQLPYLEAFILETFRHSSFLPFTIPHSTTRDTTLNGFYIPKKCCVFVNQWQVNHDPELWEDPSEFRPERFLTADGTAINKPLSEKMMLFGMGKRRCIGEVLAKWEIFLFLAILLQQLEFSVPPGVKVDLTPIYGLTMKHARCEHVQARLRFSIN

N#Cc1c(-c2ccccc2)no[n+]1[O-]
inactive: outcome [2] | Potency [3] > 46 µM | Potency [4] > 46 µM | Potency [5] | Potency [6] | outcome [7] | outcome [9] | outcome [10] | outcome [11] | outcome [12] | Potency [13] | outcome [14] | outcome [20] | Potency [21] | outcome [22] | outcome [23] | activation [24] 0.688% | outcome [25]
active: Potency [1] 0.398 µM | Potency [8] 3.98 µM | Potency [15] 10 µM | Potency [16] 12.6 µM | Potency [17] 14.1 µM | Potency [18] 10 µM | Potency [19] 11.2 µM | Potency [26] 5.01 µM
